The whole screen tested about 310,000 compounds, of which about 970 (0.31%) were called active.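 Rule for the calls: active = every replicate shows inhibition above about 80%, whatever the replicate mean (limit read from the data); inconclusive = mean inhibition reaches the set limit but some replicate falls short; inactive = the rest.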 The list comes from a sample in which actives are over-represented; it also holds similar structures and randomly drawn compounds.

As usually defined, the inhibition is the drop in the measured response relative to a control, in per cent.

This test can be described thus: reduced ATP signal of yeast carrying P. falciparum Hsp90 – S. cerevisiae, BacTiter-Glo luminescence, single point, set 2, antimalarial PfHsp90 inhibitor project, primary screen (AID 504621).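 Note: yeast relying on Plasmodium falciparum Hsp90 in place of its own; 0% = DMSO neutral controls and 100% = 20 µM radicicol positive controls.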 Particulars: S. cerevisiae expressing PfHsp90, growth, 48 h, at 9.4 µM, hits give high values, yeast lacking PDR1 and PDR3 efflux regulators.
For the compound `Oc1cccc(/C=N/Nc2ccc(Cl)nn2)c1O`, the inhibition was 1.34% (inactive).

For the compound `O=C(Cc1ccccc1)n1nc(-c2ccccc2)nc1NCc1ccco1`, the inhibition was -9.78% (inactive).

For `CCCCCCCCCCOC(=O)Cn1c(COc2ccc(C)cc2)[n+](C)c2ccccc21`, the inhibition was 110% (active).

Consider `CC(=NNC(=S)N1CCCCCC1)c1ccccn1`, for which the inhibition was 91.4% (active).

For the compound `COc1ccc(C(=O)/C=C/c2ccc(OC3CSC3)cc2)cc1`, the inhibition was 12.6% (inactive).

Consider `COc1cccc(/C=N/Nc2cc(C)nc(-c3ccccc3O)n2)c1O`, for which the inhibition is -15.4% (inactive).

Take `FC(F)(F)c1cnc(Oc2ccccc2-c2nnc(-c3ccc(Cl)cc3)o2)c(Cl)c1`: the inhibition is -8.43% (inactive).

Turning to `C=CCOC(=O)N1CCC2CC1c1cc(-c3ccc(OC)cc3)ccc12` (stereo not drawn), the inhibition is -3.16% (inactive).

As to `O=S(=O)(NC1CC2CCC1C2)c1ccc(Cl)cc1` (stereo not drawn), the inhibition is 104% (active).

`O=[N+]([O-])/C=C/c1ccc2c(ccn2Cc2ccccc2)c1`: the inhibition was 104% (active).

`Cc1c(NS(=O)(=O)c2cccc(C(=O)Nc3ccc(SC(F)F)cc3)c2)c(=O)n(-c2ccccc2)n1C`: the inhibition is -2.76% (inactive).

Consider `CC(=O)Oc1ccc2c(c1)C(=O)c1ccccc1C2=O`, for which the inhibition was 6.15% (inactive).

Consider `COc1ccc(/C=C/C(=O)c2cc(Br)ccc(=O)c2O)cc1`, for which the inhibition is 99.7% (active).

Turning to `CCOC(=O)[C@H]1[C@H]2COc3ccc(Br)cc3[C@@H]2N2C(=O)CN(C)C(=O)[C@@]12C`, the inhibition is 3.33% (inactive).

For the compound `COC(=O)/C=C\C(=O)Nc1cccc([N+](=O)[O-])c1`, the inhibition is 106% (active).

`COc1ccc(-c2ccc3c(c2)[C@@H]2C[C@H](N(C)S(=O)(=O)c4ccccc4)[C@H]([C@H](C)O)C(=O)N2CC3)cc1`: the inhibition is 6.39% (inactive).

As to `C=CCNC(=S)N1CCN(CCN=Cc2c(C)[nH]n(-c3ccc([N+](=O)[O-])cc3)c2=O)CC1`, the inhibition was -11.1% (inactive).

Take `CCN(/N=C/c1ccc(N(C)C)cc1)c1nc2ccccc2[nH]1`: the inhibition is 24% (inactive).

Regarding `COc1cccc(CNC(=O)CCCC(=O)Nc2cccc([N+](=O)[O-])c2)c1`, the inhibition is -1.23% (inactive).

For `NNc1cccc(C=Cc2ccccc2)cc1=O`, the inhibition is 17.2% (inactive).

As for `CCNC(=O)N1CCCC(C(=O)c2ccc(-c3ccccc3)cc2)C1` (stereo not drawn), the inhibition was -1.67% (inactive).

Regarding `O=C(Nc1ccc(Cl)cc1)Nc1nnc(/C=C/c2ccccc2)s1`, the inhibition is 8.47% (inactive).

In the case of `COc1cc(/C=C/c2ccc(/C=C/c3cc(OC)c(OC)c(OC)c3)cc2)cc(OC)c1OC`, the inhibition is -3.68% (inactive).

`COC(=O)c1ccc(NCc2cc(O)ccc2O)cc1`: the inhibition is 30.3% (inactive).

For the compound `CCCCCCCCNS(=O)(=O)CCNC1CCCCC1`, the inhibition was 21.1% (inactive).

On to `O=C(NN=Cc1ccccc1O)NN=Cc1ccccc1O`, for which the inhibition was 15.3% (inactive).

Regarding `CCCCCCCCCCOC(=O)Cn1c(COc2cccc(OC)c2)[n+](C)c2ccccc21`, the inhibition was -14.9% (inactive).

As for `c1ccc2sc(NN=C3CCCC3)nc2c1`, the inhibition was 7.45% (inactive).

Take `O=C(CC(O)(C(F)(F)F)C(F)(F)F)Nc1ccc(Cl)c(Cl)c1`: the inhibition was 123% (active).

Regarding `Cc1ccc(C)c(N2CCN(C(=O)CCc3nc(-c4cccc(C(F)(F)F)c4)no3)CC2)c1`, the inhibition is -1.63% (inactive).

Turning to `CC(CN1CCOCC1)OC(=O)c1ccc(Cl)cc1Cl` (stereo not drawn), the inhibition was -17.2% (inactive).

For the compound `Oc1ccc(Br)cc1/C=N/Nc1ccccn1`, the inhibition was 107% (active).

Take `CC(C)Cn1cnc2c(SCc3ccc(Cl)cc3)nc(N)nc21`: the inhibition is 12.6% (inactive).

Regarding `CC1(C)C(=O)CCC2(C)C1=CCC1C2C(=O)CC2(C)C1CCC2(O)C(=O)CO` (stereo not drawn), the inhibition is 20.2% (inactive).

In the case of `CCCCN(CCCC)CCC(O)c1cc2c(Cl)cc(Cl)cc2c2cc(C(F)(F)F)ccc12` (stereo not drawn), the inhibition was 110% (active).

As to `Cc1ccc(CS(=O)(=O)c2ncc(Cl)c(C(=O)Nc3nnc(C)s3)n2)cc1`, the inhibition was 7.63% (inactive).

Regarding `CCN(C(=O)C1CCCN(c2nc(-c3ccc(OC)cc3)no2)C1)c1ccc(OC)cc1` (stereo not drawn), the inhibition was 103% (active).

Consider `O=C(CCC(=O)OCc1ccc(Cl)cc1)Nc1ccccc1`, for which the inhibition is -21.6% (inactive).

Take `COc1ccc(Cl)cc1C=CC=Nc1ccc(S(N)(=O)=O)cc1`: the inhibition was 4.35% (inactive).

As to `Cc1cc([N+](=O)[O-])ccc1NS(=O)(=O)c1ccccc1`, the inhibition is -35.7% (inactive).

Consider `Cc1nnsc1C(=O)N/N=C/c1ccccc1Cl`, for which the inhibition is 1.6% (inactive).

Take `CCS(=O)(=O)Nc1cccc(-c2cc(-c3ccccc3)c3cc(C)ccc3n2)c1`: the inhibition is 102% (active).

Take `O=C1C=CC(=O)N1c1ccc(N2CCCCC2)cc1`: the inhibition is 109% (active).

With `O=C(Nc1nnc(CCOCCOCCc2nnc(NC(=O)c3ccco3)s2)s1)c1ccco1`, the inhibition was 4.41% (inactive).

As for `COc1ccc(/C=C2/CCCc3ccccc3C2=O)cc1`, the inhibition was 17.4% (inactive).

Regarding `CC(=O)CCC(=O)c1ccc2ccccc2c1`, the inhibition is 14.9% (inactive).

As for `O=C(Nc1ccccc1)c1nnsc1S(=O)(=O)c1ccc(Cl)cc1`, the inhibition was 126% (active).

Take `CC[C@@H]1Cc2cc(O)ccc2C2=C1c1ccc(O)cc1C[C@H]2CC`: the inhibition is 108% (active).

Regarding `O=C(CCNC(=O)c1ccccc1)Nc1nc2ccccc2s1`, the inhibition is -3.35% (inactive).

Regarding `C/C(=N\NC(=O)Cc1ccc(Cl)cc1)c1ccccn1`, the inhibition is -4.85% (inactive).

Regarding `CCOc1ccc(NC(=O)c2nc(SCC)ncc2Cl)cc1`, the inhibition is 15.7% (inactive).

Regarding `CCOC(=O)c1ccc(N2C(=O)CC(N3CCN(C(=O)c4ccccc4)CC3)C2=O)cc1` (stereo not drawn), the inhibition is 18.7% (inactive).

Turning to `O=C(c1ccc(-c2ccccc2)cc1)C1CCCN(C(=O)c2cncs2)C1` (stereo not drawn), the inhibition was 90.2% (active).

On to `CC1=C/C(=N\OS(=O)(=O)c2ccccc2)C=CC1=O`, for which the inhibition is 100% (active).

Consider `COc1cc(/C=N/O)cc(Br)c1OS(=O)(=O)c1ccc(C)cc1`, for which the inhibition was -10.1% (inactive).

Take `CCOc1ccc(C(C)C)cc1S(=O)(=O)n1nc(C)cc1C`: the inhibition is 11.4% (inactive).

As for `CCN(/N=C/c1ccccc1)c1cc(=O)n(C)c(=O)[nH]1`, the inhibition was -32.6% (inactive).

Turning to `CC(=O)Oc1ccccc1C1=NN(C(C)=O)C(c2ccccc2)C1` (stereo not drawn), the inhibition is 6.42% (inactive).

Turning to `CSc1ncnc2c1ncn2CC(=O)C1CCC2C3CCC4=CC(=O)CCC4(C)C3CCC12C` (stereo not drawn), the inhibition is 17% (inactive).

In the case of `Cc1ccc(-c2csc(C(C#N)=C(O)CN3CCN(C(=O)c4ccco4)CC3)n2)cc1`, the inhibition was 4.72% (inactive).

As to `COc1ccc(NC(=O)N2CCCC(c3nc(-c4ccc(F)cc4)no3)C2)cc1` (stereo not drawn), the inhibition is -5.6% (inactive).

Consider `CCc1ccc(C(=O)C(C)OC(=O)CN2C(=O)NC3(CCCC3)C2=O)cc1` (stereo not drawn), for which the inhibition was -1.32% (inactive).

As for `O=C1OCC2=C1C(c1ccc(Cl)cc1)c1cc3c(cc1O2)OCO3` (stereo not drawn), the inhibition was -15.7% (inactive).

For the compound `COc1ccc(/C=C/C(=O)c2ccc(OC)cc2O)cc1`, the inhibition is 3.31% (inactive).

As to `CCCCNC(=O)C(C)N(CCN(C)C)C(=O)CCCN1C(=O)NC(c2ccc(Cl)cc2)C(C(=O)OCc2ccccc2)=C1C` (stereo not drawn), the inhibition is -3.34% (inactive).

As for `COc1ccc(OCc2cn3c(C)cc(C)nc3n2)cc1`, the inhibition was -13.7% (inactive).

On to `COC[C@@H]1NS(=O)(=O)c2ccc(Br)cc2O[C@H]1c1ccccc1`, for which the inhibition is -9.7% (inactive).

In the case of `FC(F)(F)c1ccc(-c2cccc3c2C2CC3CCN2Cc2ccccc2)cc1` (stereo not drawn), the inhibition was 6.57% (inactive).

Regarding `CCOC(=O)CCC(NC(=O)c1ccc(CNc2nc3cc(C(F)(F)F)ccc3nc2C(=O)OCC)cc1)C(=O)OCC` (stereo not drawn), the inhibition was -2.78% (inactive).

For the compound `CCCN(CCC)S(=O)(=O)c1cc2c(cc1Br)CCN2C(=O)CC`, the inhibition was -17.7% (inactive).

For the compound `COc1ccc(/C=C/C(=O)c2ccc(NS(=O)(=O)c3ccc(C)cc3)cc2)cc1O`, the inhibition is -4.81% (inactive).

Turning to `O=C(CNC(=O)c1cc(S(=O)(=O)N2CCOCC2)ccc1N1CCCC1)Nc1ccc(F)c(F)c1`, the inhibition is -6.44% (inactive).

For the compound `CSCCC(NC(=O)COc1ccccc1)C(=O)OCc1ccc(Cl)cc1` (stereo not drawn), the inhibition is 6.52% (inactive).

With `CCCCN1CC(COc2ccccc2)Oc2cccc(F)c2S1(=O)=O` (stereo not drawn), the inhibition is -1.66% (inactive).

As to `O=S(=O)(NC1CCCCC1N1CCCCC1)c1ccc(Cl)cc1` (stereo not drawn), the inhibition is -25% (inactive).

In the case of `COC(=O)CC(CC(=O)OC)n1cccc1`, the inhibition was 10.4% (inactive).

On to `CC(C)(C)OC(=O)N1CCC(C(=O)Nc2cccc(C(=O)NCCc3ccccc3)c2)CC1`, for which the inhibition is 5.32% (inactive).

`Cc1cccc(-c2oc3ccc(-c4ccc5c(c4)OCO5)cc3c2C#Cc2cncn2C)c1`: the inhibition was -2.66% (inactive).

Values taken from PubChem BioAssay AID504621 (Broad Institute, 2011).
